The source of these data is PubChem BioAssay.

Calls of active or inactive are those of the source.

The nature of test [1]: optical density shifts of acrAB sulA E. coli – strain DRC41, OD650, 48 h, E. coli filamentation inducer project, primary screen (AID 1152).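 Note: E. coli MC1000 strain DRC41 lacking acrAB efflux pump and sulA.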 The following applies: higher = more signal, called active from +8 up or from −8 down.
Test [2] is described as follows: probe aLefty1 binding on compound microarray – biochemical, small-molecule microarray, 635/667 nm fluorescence, primary screen (AID 1153).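 Note: score merges spot fluorescence with signal-to-noise ratio from the scanned slide images.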 Particulars: higher = more signal.
Test [3] in a line: plasmodial surface anion channel blockers, osmotic lysis – cell-based, P. falciparum Indochina, OD700, 1 h, primary screen (AID 1154). Particulars: P. falciparum Indochina infected RBC osmotic lysis, higher = more signal, called active from +8 up or from −8 down.
The nature of test [4]: plasmodial surface anion channel blockers, osmotic lysis – cell-based, P. falciparum Indochina, OD700, 2 h, primary screen (AID 1155).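 Note: lysis reports solute entry through the parasite surface anion channel PSAC.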 The following applies: P. falciparum Indochina infected erythrocytes, higher = more signal, called active from +8 up or from −8 down.
Test [5] is described as follows: changes in parasitized red cell lysis, either direction – P. falciparum Indochina, OD700, 3 h, PSAC antagonist project, primary screen (AID 1156). The following applies: P. falciparum-infected erythrocytes, osmotic lysis, higher = more signal, called active from +8 up or from −8 down.
Test [6] is described as follows: plasmodial surface anion channel blockers, osmotic lysis – cell-based, P. falciparum Indochina, OD700, 18 h, primary screen (AID 1157). Particulars: P. falciparum Indochina infected erythrocytes, osmotic lysis OD700, 18 h; higher = more signal, called active from +8 up or from −8 down.
Test [7] can be described thus: S6 kinase pathway phospho-S6 level changes – cell-based, A549, cytoblot, luminescence, serum-stimulated, primary screen (AID 1158).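 Note: serum-stimulated A549 lung adenocarcinoma cells; signal is phosphorylated S6 detected by cytoblot immunostaining with HRP secondary.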 The following applies: 5 h, higher = more signal.
Test [8] deals with NADPH oxidase 2 (Homo sapiens) (UniProt P04839). Put plainly: compounds shifting NOX2 Amplex Red fluorescence – cell-based, HEK293-NOX2, PMA-stimulated, NOX inhibitor project, primary screen (AID 1159). Note: test concentration not given here. Particulars: 45 min, higher = more signal, called active from +8 up or from −8 down.
Sequence of NADPH oxidase 2 (Homo sapiens) (P04839 whole entry, looked up): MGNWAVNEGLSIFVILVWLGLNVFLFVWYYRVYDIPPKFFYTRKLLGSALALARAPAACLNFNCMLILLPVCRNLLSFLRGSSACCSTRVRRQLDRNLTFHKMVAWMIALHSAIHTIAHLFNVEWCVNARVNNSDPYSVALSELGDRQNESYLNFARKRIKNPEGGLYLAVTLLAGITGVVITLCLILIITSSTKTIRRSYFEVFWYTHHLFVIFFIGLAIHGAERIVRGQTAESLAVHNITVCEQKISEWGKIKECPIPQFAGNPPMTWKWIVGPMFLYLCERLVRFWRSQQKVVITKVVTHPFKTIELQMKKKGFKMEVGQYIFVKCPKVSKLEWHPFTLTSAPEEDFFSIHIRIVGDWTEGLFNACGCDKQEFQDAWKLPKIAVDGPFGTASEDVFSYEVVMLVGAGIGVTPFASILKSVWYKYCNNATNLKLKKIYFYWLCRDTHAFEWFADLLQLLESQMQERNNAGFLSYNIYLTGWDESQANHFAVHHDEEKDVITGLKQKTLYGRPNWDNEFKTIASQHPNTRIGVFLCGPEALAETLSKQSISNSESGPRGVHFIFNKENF
For test [9], the target named is NADPH oxidase 4 (Homo sapiens) (UniProt Q9NPH5). Put plainly: compounds shifting NOX4 Amplex Red fluorescence – cell-based, HEK293-NOX4, tetracycline-induced, NOX inhibitor project, primary screen (AID 1160). The following applies: HEK293-NOX4, Amplex Red H2O2 fluorescence, 45 min; higher = more signal, called active from +8 up or from −8 down.
Sequence of NADPH oxidase 4 (Homo sapiens) (Q9NPH5 whole entry, looked up): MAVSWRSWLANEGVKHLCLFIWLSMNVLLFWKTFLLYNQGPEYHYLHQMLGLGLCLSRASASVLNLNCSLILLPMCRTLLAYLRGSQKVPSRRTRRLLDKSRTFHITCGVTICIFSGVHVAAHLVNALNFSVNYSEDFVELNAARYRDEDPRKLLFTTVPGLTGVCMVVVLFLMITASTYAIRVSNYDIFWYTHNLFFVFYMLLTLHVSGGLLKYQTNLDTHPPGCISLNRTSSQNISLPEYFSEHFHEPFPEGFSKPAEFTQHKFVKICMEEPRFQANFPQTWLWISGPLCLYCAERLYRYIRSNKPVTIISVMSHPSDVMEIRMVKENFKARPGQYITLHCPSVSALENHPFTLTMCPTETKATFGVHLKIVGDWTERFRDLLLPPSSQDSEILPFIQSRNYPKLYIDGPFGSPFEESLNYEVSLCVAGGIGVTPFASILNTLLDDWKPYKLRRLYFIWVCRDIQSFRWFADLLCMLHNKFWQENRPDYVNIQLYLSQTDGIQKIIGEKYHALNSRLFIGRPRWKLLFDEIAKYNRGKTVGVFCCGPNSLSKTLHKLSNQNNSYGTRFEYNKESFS
Test [10] deals with NADPH oxidase 5 (Homo sapiens) (UniProt Q96PH1). Nature of the test: compounds shifting NOX5 Amplex Red fluorescence – cell-based, HEK293-NOX5, NOX inhibitor project, primary screen (AID 1161). Particulars: HEK293-NOX5, ionomycin, 45 min, higher = more signal.
Sequence of NADPH oxidase 5 (Homo sapiens) (Q96PH1 whole entry, looked up): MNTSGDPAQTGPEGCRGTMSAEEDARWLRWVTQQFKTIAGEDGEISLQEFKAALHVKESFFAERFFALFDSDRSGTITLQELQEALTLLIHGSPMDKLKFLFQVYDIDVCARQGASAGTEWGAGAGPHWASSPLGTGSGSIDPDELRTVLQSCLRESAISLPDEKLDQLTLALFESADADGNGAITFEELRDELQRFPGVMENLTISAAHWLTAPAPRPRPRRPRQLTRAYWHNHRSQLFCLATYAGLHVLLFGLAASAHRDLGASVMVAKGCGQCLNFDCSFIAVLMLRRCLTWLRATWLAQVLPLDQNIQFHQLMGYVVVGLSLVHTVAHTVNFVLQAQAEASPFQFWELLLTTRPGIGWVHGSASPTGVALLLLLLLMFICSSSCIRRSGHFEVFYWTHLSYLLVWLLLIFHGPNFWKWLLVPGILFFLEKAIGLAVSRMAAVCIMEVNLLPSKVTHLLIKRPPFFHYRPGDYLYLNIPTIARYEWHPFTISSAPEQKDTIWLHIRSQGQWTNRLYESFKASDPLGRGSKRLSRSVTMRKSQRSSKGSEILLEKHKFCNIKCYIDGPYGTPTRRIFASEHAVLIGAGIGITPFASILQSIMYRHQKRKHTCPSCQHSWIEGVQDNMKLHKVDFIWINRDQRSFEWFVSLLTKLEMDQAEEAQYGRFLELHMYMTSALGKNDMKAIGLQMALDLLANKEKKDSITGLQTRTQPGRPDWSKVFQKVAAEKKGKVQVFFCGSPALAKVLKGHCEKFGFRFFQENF

In the case of `O=C1OCC=C[C@H]2OC34C=CCN(CCN5CCOCC5)C(=O)[C@H]3N(CCCCCCO)C(=O)[C@@H]4[C@@H]12` (stereo not given in full), the z-score is -0.416 (inactive) in [1]; 4.96 (inactive) in test [3]; 1.32 (inactive) in test [4]; 1.21 (inactive) in test [5]; 0.404 (inactive) in test [6]; 1.07 in test [7]. Besides, the z-score in [8] was 1.51 (inactive); in test [9], -0.325 (inactive); in test [10] it was 1.92. This compound also showed a composite z-score in test [2] of 0.0253.
In the case of `O=C1O[C@H](c2ccccc2)[C@H](c2ccccc2)N2[C@H]1[C@@H](C(=O)NC[C@H](O)c1ccccc1)[C@]1(C(=O)Nc3ccc(C#CC4(O)CCCCCC4)cc31)[C@H]2c1ccccc1OCCO`, the z-score in test [1] is 0.0511 (inactive); in test [3], 3.8 (inactive); in [4], 2.21 (inactive); in test [5] it was -0.957 (inactive); in test [6] it was 2.07 (inactive); in test [7], -0.0056. Moreover, the z-score in test [8] was 0.65 (inactive); in test [9], 0.267 (inactive); in [10] it was 1.39. This compound also showed a composite z-score in [2] of 0.701.
As to `CCN(CC)c1ccc(N2CC=CC34O[C@@H]5C=CCOC(=O)[C@@H]5[C@H]3C(=O)N(CCCCCO)[C@@H]4C2=O)cc1` (stereo not given in full), the z-score in test [1] was 0.825 (inactive); in test [3] it was 1.29 (inactive); in test [4], 0.172 (inactive); in test [5] it was 1.36 (inactive); in test [6], 0.113 (inactive); in [7], -0.491. The results for the z-score in [8], in test [9] and in test [10] were 0.766 (inactive), 0.449 (inactive) and 1.67, respectively. In [2], this compound came in with a composite z-score of 0.271.
As for `COc1ccc(C(O)C2C=CC3C(=O)N(c4ccccc4)C(=O)C3N2Nc2ccccc2)c2ccccc12` (stereo not given), the z-score in test [1] was -0.831 (inactive); in [3], 6.65 (inactive); in test [4] it was 1.75 (inactive); in test [5] it was 0.303 (inactive); in [6], 1.34 (inactive); in test [7], -0.654. The z-score in test [8] is -1.48 (inactive); in test [9], -3.15 (inactive); in test [10], -2.57. The composite z-score in [2] came out at 0.318.
On to `CN(C)CCCCNC(=O)[C@@H]1C[C@@H]2C(=O)N[C@@H](CCCCN)C(=O)N2[C@@H]1c1cccc(OCCO)c1`, for which the z-score in test [1] was -0.389 (inactive); in test [3] it was 2.51 (inactive); in test [4], 0.337 (inactive); in test [5], -1.21 (inactive); in [6] it was -0.0182 (inactive); in test [7], -0.446. For the same compound, the z-score in [8] is 1.36 (inactive); in test [9], 1.05 (inactive); in [10], 1.43. The compound also gave a composite z-score in test [2] of 0.837.
Consider `CCOC(=O)C[C@H]1[C@H](OC(=O)c2ccccc2-c2ccccc2)[C@@H](NC(=O)c2ccc(-c3ccccc3)cc2)c2cc(OCCCO)ccc2N1C(=O)c1ccccc1`, for which the z-score was 0.657 (inactive) in [1]; 0.568 (inactive) in test [3]; 0.135 (inactive) in test [4]; 1.02 (inactive) in test [5]; 0.157 (inactive) in test [6]; 1.1 in test [7]. For the same compound, the z-score in test [8] is 0.35 (inactive); in test [9], 0.169 (inactive); in test [10], 1.46. Also, the composite z-score in test [2] is 0.0121.
With `COC(=O)[C@@]1(Cc2ccccc2)[C@H]2c3cc(C(=O)N(C)C)n(Cc4ccccc4)c3C[C@H]2CN1C(=O)c1ccccc1`, the z-score in test [1] is -1.39 (inactive); in [3] it was 1.54 (inactive); in test [4] it was 0.488 (inactive); in test [5] it was 0.775 (inactive); in test [6], 0.667 (inactive); in [7], -0.608. Further, the z-score in test [8] was 0.543 (inactive); in test [9], -0.0416 (inactive); in [10], -0.0705. The composite z-score in test [2] amounted to 0.177.
As for `NC(=O)NCC#Cc1ccc2c(c1)[C@]1(C(=O)N2)[C@H](c2ccc(O)cc2)N2[C@H](c3ccccc3)[C@H](c3ccccc3)OC(=O)[C@H]2[C@@H]1C(=O)N1CCN(c2ncccn2)CC1`, the z-score in [1] is 0.642 (inactive); in test [3], 1.36 (inactive); in test [4], 0.747 (inactive); in [5], 0.458 (inactive); in [6], 0.565 (inactive); in test [7], -0.0168. The z-score was 1.06 (inactive) in test [8], 0.478 (inactive) in test [9] and 1.68 in [10]. The composite z-score in [2] is 0.266.
As to `CN1C(=O)C2C=CC(C(O)C(c3ccccc3)c3ccccc3)N(Nc3ccccc3)C2C1=O` (stereo not given), the z-score was -2.34 (inactive) in [1]; 1.63 (inactive) in [3]; 2.15 (inactive) in test [4]; 0.742 (inactive) in test [5]; 1.12 (inactive) in test [6]; -0.946 in [7]. In addition, the z-score was -1.39 (inactive) in [8], -4.91 (inactive) in test [9] and -2.44 in test [10]. The same compound returned a composite z-score in test [2] of 0.516.
For the compound `O[C@@H](Cc1ccccc1)[C@@H](/C=C/c1ccccc1)NCc1ccccc1Br`, the z-score is 0.955 (inactive) in test [1]; 1.18 (inactive) in test [3]; 0.411 (inactive) in test [4]; 1.35 (inactive) in test [5]; 0.205 (inactive) in test [6]; 0.747 in test [7]. For the same compound, the z-score in test [8] was -0.175 (inactive); in test [9], 0.272 (inactive); in [10], -0.921. In [2], this compound returned a composite z-score of 0.0927.
